Source: PubChem
The list is not random: actives were taken first. Their share in the collection is about 2.4%.
D2 ag-1: D2 dopamine receptor (human) agonism. HEK293 T-REx D2 cells, calcium flux agonist mode. activation, % at 2 µM. P14416. actives 0.53% (n = 340,000);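 active means activation over 3 SD above normal in the single-dose calcium agonist read, cut at about 30% in these data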; further: 0% is about no effect
Target sequence (P14416 whole entry, looked up): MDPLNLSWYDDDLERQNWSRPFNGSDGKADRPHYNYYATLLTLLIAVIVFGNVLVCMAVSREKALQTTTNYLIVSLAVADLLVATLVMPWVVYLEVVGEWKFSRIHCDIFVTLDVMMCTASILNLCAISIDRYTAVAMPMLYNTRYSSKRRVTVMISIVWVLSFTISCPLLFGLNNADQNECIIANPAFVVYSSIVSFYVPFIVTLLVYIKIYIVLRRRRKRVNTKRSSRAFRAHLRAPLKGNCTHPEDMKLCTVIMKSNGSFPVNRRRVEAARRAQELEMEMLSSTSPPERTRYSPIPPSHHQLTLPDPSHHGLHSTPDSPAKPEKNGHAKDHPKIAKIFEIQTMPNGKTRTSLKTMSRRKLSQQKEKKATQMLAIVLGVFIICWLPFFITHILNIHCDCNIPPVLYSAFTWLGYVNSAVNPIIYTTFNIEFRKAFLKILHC
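Tetracycline-induced HEK293 T-REx cells with force-coupled D2 receptor, plated overnight at 30 C, loaded with no-wash calcium dye. After a 10 s baseline, compound was pin-added and calcium flux read kinetically for 180 s; calcium rises flagged agonists.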
D2 PAM-1: positive allosteric modulators of human D2 dopamine receptor; P14416; DiscoveRx D2 beta-arrestin cells, luminescence, 90 min; 100% = 57 uM dopamine signal; potentiation, % (concentration not given with the values); actives 0.23% (n = 360,000); in the data active means potentiation above about 50%; inconclusive means mostly about 30% to 49%
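PathHunter D2 cells, attached overnight at 37 deg C, received compound in DMSO plus dopamine at EC20 (50 nM final) for 90 min at 37 deg C. Beta-arrestin recruitment was read as luminescence after 1 h with detection reagent at ambient temperature.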
D2 antagonist: antagonists of human D2 dopamine receptor; P14416; HEK293 TREx D2 cells, calcium flux, dopamine EC80; inhibition, % at 10 µM; actives 2% (n = 340,000); AID 485344; in the data active means inhibition above about 30%; inactive means below that, where a call was filed; further: 0% is about no effect
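Compounds are added to dye-loaded, induced HEK293 T-REx cells coupled to calcium release via D2; after a 3 min kinetic read an EC80 dopamine stimulus is given and fluorescence is recorded for 3 more min.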
D2 ag-2: activates the human D2 dopamine receptor; DiscoveRx PathHunter D2 beta-arrestin, luminescence, 90 min; 100% = 57 uM dopamine signal; activation, % (test concentration not listed); actives 0.084% (n = 360,000); in the data active means activation above about 40%; inconclusive means between about 15% and that limit
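Agonist mode: compounds alone added to overnight-plated D2 PathHunter cells for 90 min at 37 C, with 57 uM final dopamine (EC100) defining full response. Beta-arrestin recruitment detected by chemiluminescent reagent, read after 1 h at ambient temperature.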
D2 PAM-2: positive allosteric modulators of human D2 dopamine receptor; potentiation, % at 10 µM; actives 0.34% (n = 340,000); HEK293 T-REx D2, calcium flux, EC20 dopamine potentiation;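 active means potentiation over 3 SD above the plate norm, cut at about 30% in these data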; further: 0% is about no effect
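Primary screen. Calcium kinetics in induced HEK293 T-REx D2 cells: compound pre-addition 180 s, EC20 dopamine, 180 s more.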
An asterisk follows results filed as active; ? = inconclusive; · = no result given.

SMILES | D2 ag-1 | D2 PAM-1 | D2 antagonist | D2 ag-2 | D2 PAM-2
COc1cccc(C(=O)Nc2cccc(OCC(=O)O)c2)c1 | 2 | 0 | 34* | -3 | 4
CN1CCN(CC(=O)Nc2ccccc2[N+](=O)[O-])CC1 | 1 | -22 | -6 | -3 | -4
COc1ccccc1N1CCN(C(=O)CN2C(=O)COc3ccc(S(=O)(=O)N4CCC(C)CC4)cc32)CC1 | -1 | · | · | · | 15
COc1ccc(N2CCN(C(=O)CSc3nc(-c4ccccc4)no3)CC2)cc1 | · | · | · | · | -1
Clc1ccc(OCCSc2nnnn2C2CCCCC2)cc1 | 0 | -12 | 34* | -2 | -7
c1ccc2c(-c3cc(NCc4ccncc4)n4nccc4n3)cccc2c1 | · | -3 | · | 3 | ·
CN(C)c1ccc(S(=O)(=O)NCC(=O)NCCOc2ccccc2F)cc1[N+](=O)[O-] | 1 | 0 | -9 | -3 | -3
Cc1ccc(NC(=O)c2cnn3c(C(F)F)cc(-c4ccccc4)nc23)c(C)c1 | 0 | · | · | · | -4
OCCNCc1cc(Br)ccc1OCc1ccccc1Cl | 0 | -26 | 42* | 2 | 0
COc1ccc(NC(=O)CC2SC(N3CCOCC3)=NC2=O)cc1OC (stereo not given) | 1 | -3 | 73* | 2 | -22
Cc1cn2c(=O)cc(COC(=O)c3cccc(NC(=O)c4ccccc4Cl)c3)nc2s1 | 1 | · | · | · | 1
O=C(COC(=O)c1ccc([N+](=O)[O-])o1)NC1CCCC1 | · | 14 | · | 8 | ·
Cc1ccc(NC(=O)CCNCc2ccco2)cc1S(=O)(=O)N(C)C | -6 | -21 | 34* | 2 | -10
CC(C)Cn1c(N)c(C(=O)CSc2ccc3c(c2)OCCO3)c(=O)n(C)c1=O | 0 | -5 | -8 | 3 | 33*
Cc1ccc(NS(=O)(=O)c2ccc(NC(=O)N3CCCC3)cc2)cc1C | 0 | · | · | · | 0
O=c1cc(CN2CCN(C/C=C/c3ccccc3)CC2)c2cc(O)ccc2o1 | 1 | -27 | 83* | 1 | -22
COc1ccc(NC(=O)c2ccc(-n3cccn3)c([N+](=O)[O-])c2)cc1 | 0 | 5 | 45* | -1 | -5
COc1ccc(OC)c(CCNC(=O)c2ccc3c(c2)c(C)c(C)n3Cc2ccccc2)c1 | 0 | · | · | · | 6
C=CCc1cccc(/C=N/NC(=O)C(C)Nc2cccc(C)c2)c1O (stereo not given) | 0 | -12 | 31* | -4 | -9
Cc1oc2c(c1C(=O)c1ccc(Cl)cc1)C(=O)C(=O)c1ccccc1-2 | 0 | 109* | 1 | 15 | 3
CCNc1ccc(Br)cc(C(=O)/C=C/c2c(Cl)cccc2Cl)c1=O | 0 | -20 | -13 | -5 | 48*
CN1CCN(C(=O)c2c(O)c3cccc4c3n(c2=O)CC4)CC1 | 0 | -2 | 5 | -3 | -4
CCCN(CCC)CCCNC(=O)Cn1ncn2c(cc3sc(CC)cc32)c1=O | 0 | · | · | · | 5
CC(C)CCNC(=O)C1CCN(c2nnc(-n3cccc3)s2)CC1 | 1 | -3 | -7 | -3 | 8
O=C(Nc1ccc(NC(=O)C2CC2)cn1)c1ccccc1Cl | 0 | 2 | 23 | -2 | 9
SMILES | D2 ag-1 | D2 PAM-1 | D2 antagonist | D2 ag-2 | D2 PAM-2
CCn1cc(C(=O)NCCc2ccc(Cl)cc2)c(=O)c2cc(S(=O)(=O)N(C)C)ccc21 | 0 | -4 | -9 | 1 | 7
O=C(CC1SC(N2CCCCC2)=NC1=O)Nc1ccc(C(=O)Nc2ccccc2)cc1 (stereo not given) | 0 | -15 | 6 | -4 | 2
N/C(Cc1ccc([N+](=O)[O-])cc1)=N\OC(=O)Cc1ccccc1 | -1 | -1 | 11 | 15 | 9
CC(C)(C)c1ccc2c(c1)OCC(C(=O)O)O2 (stereo not given) | · | 2 | · | -4 | 113*
COc1cccc(NC(CNS(=O)(=O)c2ccc(Cl)cc2)c2ccccc2)c1 (stereo not given) | -1 | · | · | · | 12
O=C(Nc1ccc(Cl)cc1)NC1CCCC1Cc1ccco1 (stereo not given) | 1 | -25 | 53* | -3 | -16
COc1ccccc1C(=O)NCCC(=O)NC(C)c1ccc(-n2ccnc2)cc1 (stereo not given) | 0 | -15 | 33* | -3 | -2
COc1ccccc1-n1ncc2c(=O)[nH]c(SCC(=O)Nc3cccc(F)c3)nc21 | · | · | · | · | 3
CC(NC(=O)Cn1cccc1C(=O)c1ccccc1)c1ccc2c(c1)OCCO2 (stereo not given) | 0 | -6 | 9 | -2 | 34*
CC(=O)c1ccc(N2CCN(C(=O)/C=C/c3ccc(S(=O)(=O)N4CCOCC4)cc3)CC2)cc1 | 1 | -7 | 50* | -3 | -8
CCc1ccc(NC(=O)C(CC)n2c(=O)c(-c3ccccc3NC(C)=O)nc3ccccc32)cc1 (stereo not given) | -1 | · | · | · | 13
COc1cccc(CNc2sc3c(c2C(=O)Nc2ccc(OC)cc2OC)CCC3)c1 | 0 | · | · | · | 4
COc1ccc(-c2cc(NCc3ccc(C)cc3)n3cnnc3n2)cc1 | 2 | · | · | · | 17
OCc1ccccc1OCCCN1CCC(Cc2ccccc2)CC1 | 2 | -15 | 41* | -2 | -22
O=C(c1ccc2c(c1)OCCO2)N(Cc1cccnc1)c1nc2c(Cl)cccc2s1 | 1 | · | · | · | 2
CCCn1c(N)c(C(=O)CSc2nnc(-c3c[nH]c4ccccc34)n2C2CC2)c(=O)[nH]c1=O | · | -7 | · | -2 | ·
CCC(CO)Nc1ncnc2c1cnn2-c1ccc(C)cc1 (stereo not given) | 0 | · | · | · | -6
CN(C)c1ccc(-c2noc(C3CC(=O)N(c4ccc5c(c4)OCCO5)C3)n2)cc1 (stereo not given) | 0 | · | · | · | -9
COc1ccc(CCNS(=O)(=O)c2ccc3c(c2)OCCO3)cc1OC | 0 | -4 | 2 | -1 | 105*
CCCc1cc(=O)n2nc(N3CCC(C(=O)Nc4c(F)c(F)c(F)c(F)c4F)CC3)sc2n1 | 1 | -4 | 38* | 3 | -1
O=C(NCc1ccccc1C(F)(F)F)C1CC(c2cc(C(F)(F)F)cc(C(F)(F)F)c2)=NO1 (stereo not given) | 0 | 6 | 8 | 3 | 3
COc1ccc(/C=C\C(=O)NCC(=O)N/N=C/c2cccc(OC)c2O)cc1 | 1 | -14 | -3 | -4 | -16
Cc1cccc(NC(=S)NCCc2ccccc2)c1C | -3 | -5 | -5 | -3 | 14
Cc1ccc(C(=O)c2c(C)oc3c2C(=O)C(=O)c2ccccc2-3)cc1 | 1 | 74* | -36 | ? | 1
Cc1ccc(S(=O)(=O)NN=C(c2ccccc2)c2cccs2)cc1 | · | -9 | · | -6 | ·
COc1cc(/C=N/N(C)C)ccc1OC(=O)c1cccs1 | -1 | -10 | -13 | 3 | 42*
O=C(CCCn1c(=O)c2ccccc2n(Cc2cccc(F)c2)c1=O)NC1CCN(Cc2ccccc2)CC1 | 18 | · | 40* | · | -20
NC(=O)C1C(c2ccccc2)=C1c1ccccc1 | 0 | -7 | 38* | -2 | -3
Cc1ccc(CN=c2c([N+](=O)[O-])nn(-c3ccc4c(c3)OCCO4)n2O)cc1 | -1 | 135* | 3 | ? | -18
COc1cc(Nc2nc(SCc3ccccc3Cl)nc3ccccc23)cc(OC)c1 | 1 | · | · | · | -7
